Test results published in PubChem BioAssay AID743395 (Broad Institute, 2014).
The whole screen tested about 1,200 compounds, of which about 480 (40%) were called active. How the calls were made is not given here. The set was probably picked from earlier hits. Only a sample is shown. Results with a measured potency or affinity are listed apart.

Test: viability loss in human hepatoma cells – cell-based, CellTiter-Glo luminescence, cherry-pick, set 2, cytotoxicity control, dose response (AID 743395);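 further: 0% = neutral control wells and -100% = positive control wells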
Conditions: HepG2 viability, CellTiter-Glo ATP luminescence, 72 h; series mostly up to 26 µM; activity change, negative = cytotoxicity: at the top concentration

Compound | activity change, negative = cytotoxicity
COc1ccc(OC)c(N/C(N)=N/c2nc(C)cc(C)n2)c1 | -5.35% (inactive)
COc1cc(C(O)CO)ccc1OS(=O)(=O)O (stereo not given) | -16.3% (inactive)
COc1ccc2c(c1OC)OCC2C (stereo not given) | -0.236% (inactive)
Cc1cc(C)nc(N(C#N)Cc2cccc(Cl)c2)n1 | -20.8% (inactive)
CCOc1ccc(C(=O)NCC(=O)NNC(=O)c2cc(C)oc2C)cc1OCC | 3.23% (inactive)
Cc1cccc(C(=O)OCC(=O)NC(C)C2CC3CCC2C3)c1O (stereo not given) | -11.9% (inactive)
Cc1ccc(-n2cc(-c3ccccc3)c3c(N4CCOCC4)ncnc32)cc1 | 16.3% (inactive)
O=C(C(Cc1ccccc1)n1cccc1)N1CCCCC1 (stereo not given) | 9.04% (inactive)
CC(C)(C)C1COc2ccccc2N1C(=O)c1cccc(Cl)c1 (stereo not given) | -1.18% (inactive)
C/C=C/c1ccc2c(c1)O[C@@H](CN(C)C(=O)Nc1cccc(F)c1)[C@H](C)CN([C@H](C)CO)S2(=O)=O | 5.7% (inactive)
Cc1cc2c(s1)Nc1ccccc1N=C2N1CCN(C)CC1 | -19.3% (inactive)
CCN[C@H]1CN(CCCOC)S(=O)(=O)c2sc(S(N)(=O)=O)cc21 | 6.26% (inactive)
O=C(c1ccc2ccccc2c1)N1CCN(Cc2ccccc2)CC1 | -13.3% (inactive)
Cc1cccc(N2CCN(C(=O)c3c(-c4ccccc4Cl)noc3C)CC2)c1C | -18.3% (inactive)
NC1(C(=O)O)CC1 | 11.4% (inactive)
O=c1cnc2ccccc2n1CC1CCCCC1 | -4.42% (inactive)
Cc1cc(C)c(/C=C2\C(=O)Nc3ccccc32)[nH]1 | -18.6% (inactive)
Cc1cccc(N(C)S(=O)(=O)c2ccc(-c3cc(C)no3)s2)c1 | 10.6% (inactive)
CC(OC(=O)c1cccs1)C(=O)NC1CCCCC1C (stereo not given) | -16.4% (inactive)
Cc1cc(C(=O)N/N=C/c2ccc([N+](=O)[O-])cc2)c2ccccc2n1 | -25.6% (inactive)
CN(C)c1ccc2c(c1)[C@@H]1C[C@@H](CC(=O)NCc3ccc(Oc4ccccc4)cc3)O[C@H](CO)[C@@H]1O2 | -15.5% (inactive)
Cc1cc(C(=O)N2CC=C(c3ccccc3)CC2)c2ccccc2n1 | -29.1% (inactive)

Compound | activity change, negative = cytotoxicity
CCN(CC(=O)Nc1cc(Cl)ccc1-n1cncn1)Cc1nc2ccccc2c(=O)[nH]1 | -9.39% (inactive)
CCN(C(=O)COC(=O)c1cc2c(s1)CCCC2)c1c(N)n(Cc2ccccc2)c(=O)[nH]c1=O | -4.95% (inactive)
COc1ccccc1NS(=O)(=O)c1cc(-c2cnc(C3CC3)o2)ccc1C | -17.7% (inactive)
O=S(=O)(Nc1ccc(F)cc1Cl)c1ccc(-c2cnc(C3CC3)o2)cc1 | -20.5% (inactive)
CC(C)c1cccc(-c2csc(C(O)c3ccco3)n2)c1 (stereo not given) | -11.9% (inactive)
COc1ccc(OC)c(-c2nnc3n2N=C(c2ccc(OC)c(OC)c2)CS3)c1 | -34.3% (inactive)
Cc1cc(N2CCCC2)c(F)cc1/C=C\[N+](=O)[O-] | -34.7% (inactive)
NS(=O)(=O)c1ccc2nc(NC(=O)c3ccc4c(c3)OCCO4)sc2c1 | 4.38% (inactive)
C/C=C/c1ccc([C@@H]2[C@H](CO)N(CC3CC3)[C@H]2CNC(=O)c2ccccc2)cc1 | -25.2% [at 23.5 µM] (inactive)
CCOc1ccc(S(=O)(=O)N2CCCCC2)cc1NC(=O)c1ccccc1 | 18.5% (inactive)
COc1ccc(-c2nc(-c3cccc(C)c3)no2)cc1OC | -1.21% (inactive)
Nc1ccc(S(=O)(=O)Nc2cnc3ccccc3n2)cc1 | -11.6% (inactive)
COc1ccc(S(=O)(=O)Cc2ccc(C(=O)N3CCN(c4cccc(C)c4)C(C)C3)o2)cc1 (stereo not given) | -11.2% (inactive)
Cc1ccccc1OCC(=O)OCC(=O)NCCc1ccccc1 | 21% (inactive)
COC(=O)C[C@@H]1CC[C@@H]2[C@H](COc3ccc(NC(=O)c4cc(C)on4)cc3C(=O)N2C)O1 | -12.3% (inactive)
CC(=O)N1Cc2cc(C(=O)NCC(F)(F)F)nc(-c3cccc(-c4cccnc4)c3)c2[C@@H]1CCO | -7.78% (inactive)
CN(Cc1c(F)cccc1Cl)C(=O)c1ccc(NC(=O)CC2SC(N3CCCCC3)=NC2=O)cc1 (stereo not given) | -8.12% (inactive)
Cc1noc(NS(=O)(=O)c2ccc(N/C=C\C(=O)c3ccccc3)cc2)c1C | -5.75% (inactive)
COc1cc(OC)cc(C(=O)NC(=S)Nc2ccc3oc(=O)ccc3c2)c1 | 7.96% (inactive)
S=C(NCc1ccco1)NCC1CCCO1 (stereo not given) | -18.5% (inactive)
O=C(c1[nH]ncc1-c1ccc(Cl)cc1)C1CO1 (stereo not given) | -2.79% (inactive)
Cc1cc2nnc(SCC(=O)NCc3ccco3)n2c2ccccc12 | 10.6% (inactive)

Compound | activity change, negative = cytotoxicity
CCCCC1(C2CCCC2)NC(=O)NC1=O (stereo not given) | 5% (inactive)
CNS(=O)(=O)c1cccc(C(=O)OCC(=O)c2cc(C)n(CC3CCCO3)c2C)c1 (stereo not given) | 7.11% (inactive)
O=Cc1ccccc1OCc1ccc2c(c1)OCO2 | 1.7% (inactive)
CCOC1=C2[C@@H](CN(S(=O)(=O)c3ccc(C)cc3)[C@H]2c2ccc(Cl)cc2)[C@H]2C(=O)N(c3ccccc3)C(=O)[C@H]2C1 | -5.52% (inactive)
COc1cc(C(=O)c2cocc2C(=O)c2ccc3c(c2)OCO3)cc(OC)c1OC | -22.8% (inactive)
COc1ccc(N(C)S(=O)(=O)c2cccc(C(=O)NCC3CCCCC3)c2)cc1 | -13.4% (inactive)
COCCNC(=O)C1CCCN(C(=O)c2ccc3sccc3c2)CC1 (stereo not given) | -0.219% (inactive)
CCCNC(=O)N1CC2(CN(CC3CCCCC3)C2)c2c(n(C)c3cc(OC)ccc23)[C@H]1CO | -7.75% (inactive)
COCC(=O)N1C[C@@H]2[C@H](c3ccccc31)[C@H](CO)N2Cc1ccc(OC)cc1 | 11.1% (inactive)
COc1ccc2c3c(n(C)c2c1)[C@H](CO)NCC31CCN(Cc2cc(-c3ccccc3)on2)CC1 | -16.1% (inactive)
COc1ccc2c(c1)[nH]c1c(=O)n(/N=C/c3ccc(OC)c(CN4CCCC4)c3)cnc12 | -6.55% (inactive)
COc1ccc2c3c([nH]c2c1)[C@H](CO)N(C(=O)Nc1ccc(F)cc1)CC31CCN(S(=O)(=O)c2ccccc2)CC1 | -4.51% (inactive)
Cc1sc(NC(=S)NC(=O)CCc2ccccc2)c(C(N)=O)c1C | -30.3% (inactive)
COCCNC(=O)NC12CC3(C)CC(C)(CC(C)(C3)C1)C2 | -11.8% (inactive)
COc1ccccc1C(=O)Nc1onc(C)c1C#N | -24.7% (inactive)
COc1cccc(N2CCN(C(=O)c3ccc(CS(=O)c4ccc(Cl)cc4)o3)CC2)c1 (stereo not given) | -27.7% (inactive)
COc1cccc(CNC(=O)CSc2nc3ccc(C)cc3[nH]2)c1 | 3.46% (inactive)
CC(C)(C)c1csc(NC(=O)Cc2cccs2)n1 | -22.9% (inactive)
Cc1ccc(S(=O)(=O)N[C@H](C(=O)OCC(=O)NC(=O)C2CCCCC2)C(C)C)cc1 | 2.53% (inactive)
CN1CCN(C(=O)c2ccc(CN(c3ccccc3)S(=O)(=O)c3ccccc3)cc2)CC1 | 4.86% (inactive)
CC(C)c1ccc(NC(=O)CN2C(=O)NC3(CCCCCCC3)C2=O)cc1 | -33% (inactive)
